Measured values taken from PubChem BioAssay (EPA / NIEHS).
Several values for one entry are separate records, joined by “and”; a condition that tells them apart may be missing. Equal entries are not always repeated. Records with an inconclusive call do not appear. A structure can be active in one record and inactive in another. Activity calls are given as the source filed them. The calls were made as follows, unless noted: active = hit-call score of the fitted dose curve at least 0.9, where 1 is the maximum; inactive = score below 0.9.

Key:
[1] = BSK_BT_PBMCCytotoxicity: PBMC Cytotoxicity Assessment in the BioMAP Diversity Plus: BT Assay (AID 2284225); settings: primary human B cells with PBMC;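 also: PBMC viability measured by Alamar Blue dye reduction fluorescence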
Method in brief: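 PBMC (75,000/well) pretreated with compound 1 h, then activated with SEB and TSST-1 (20 ng/mL each final), incubated 90 h; Alamar Blue added 6 h, fluorescence read at 546/580 nm. Fitted relative to DMSO.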

[2] = read-out: Secreted IgG (sIgG), gene 3500; test: BSK_BT_sIgG: BioMAP Diversity Plus: BT Assay for Secreted IgG (sIgG) Biomarker Activity (AID 2284226); settings: primary human B cells with PBMC
Method: BSK_BT is a cell-based, multiplexed-readout assay that uses B cell and peripheral blood mononuclear cells, a human vascular primary cell co-culture, with measurements taken at 24 hours after chemical dosing in a microplate: 96-well plate.BSK_BT_sIgG is an assay component measured in the BSK_BT assay. It measures secreted IgG related to regulation of gene expression using ELISA technology.Data from the assay component BSK_BT_sIgG was analyzed at the endpoint, BSK_BT_sIgG, in the positive analysis fitting direction relative to DMSO as the negative control and baseline of activity. Using a type of cytokine quantitation reporter, gain or loss-of-signal activity can be used to understand protein changes. […]
The levels of cell surface (or secreted, indicated by the prefix "s") biomarker endpoints were measured by ELISA. Overt cytotoxicity to cells in confluent adherent cultures (all systems other than the BT system) was assessed by measuring total protein levels using sulforhodamine B (SRB) staining in parallel cultures at the time of biomarker measurements, indicated as SRB endpoints. For proliferation assays for adherent cell types, individual cell types are cultured at sub-confluence and relative cell numbers quantified by SRB staining at time points optimized for each system (48 h: 3C and CASM3C systems; 72 h: BT and HDF3CGF systems; 96 h: SAg system). […] Plates were read after 6 h.

[3] = BSK_BT_Bcell_Proliferation: Viability Assessment in the BioMAP Diversity Plus: BT Assay for B cell Proliferation (AID 2284227); settings: primary human B cells with PBMC
Method in brief: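 Using a human primary B cell–PBMC co-culture, the assay measures total protein by sulforhodamine B absorbance as a gauge of proliferation after 72 h. Analysis followed the positive fitting direction with DMSO as baseline.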

[4] = read-out: Interleukin 6 (IL6), IL6 (gene 3569); test: BSK_BT_xIL6: BioMAP Diversity Plus: BT Assay for Interleukin 6 (IL6) Biomarker Activity (AID 2284228); settings: primary human B cells with PBMC
Method in brief: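 Human B cell plus PBMC co-culture exposed to test chemical for 24 h; secreted IL-6 quantified by Luminex xMAP bead assay. Activity fitted in the positive direction against DMSO as negative control and baseline.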

[5] = read-out: Interleukin 17A (IL17A), IL17A (gene 3605); test: BSK_BT_xIL17A: BioMAP Diversity Plus: BT Assay for Interleukin 17A (IL17A) Biomarker Activity (AID 2284229); settings: primary human B cells with PBMC
Method in brief: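 B cells co-cultured with PBMC were exposed to test chemicals, and secreted IL-17A was quantified 24 h after dosing by Luminex xMAP bead immunoassay. Activity was fitted in the gain direction against DMSO as baseline.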

[6] = read-out: Tumor necrosis factor (Homo sapiens) (UniProt P01375); test: BSK_BT_xTNFa: BioMAP Diversity Plus: BT Assay for Tumor necrosis factor alpha (TNF-alpha) Biomarker Activity (AID 2284230); settings: primary human B cells with PBMC
Method in brief: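 Endpoint derived in the positive direction versus DMSO vehicle. Cells: B cells together with PBMC, exposed 24 h before TNF-alpha in the medium was read on the Luminex xMAP platform.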

[7] = read-out: Vascular cell adhesion molecule 1 (VCAM1), VCAM1 (gene 7412); test: BSK_MyoF_VCAM1: BioMAP Diversity Plus: MyoF Assay for Vascular cell adhesion molecule 1 (VCAM1) Biomarker Activity (AID 2284231); settings: primary human lung fibroblasts
Method in brief: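 Primary human lung fibroblasts were dosed with test chemical for 24 h, then cell-surface VCAM-1 was measured by ELISA. Activity was fitted in the positive direction against DMSO as negative control and baseline.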

[8] = TAMU_HCS_1.5hr_SingleDonor1434_Cytotoxicity: Cytotoxicity Assessment using High-content Screening (HCS) Fluorescent Imaging for the Texas A&M University (TAMU) 1.5-hr Human Induced Pluripotent Stem Cell (iPSC)-derived Cardiotoxicity Assay (AID 2284234; active = hit-call score of the fitted dose curve at least 0.9, where 1 is the maximum)
Method in brief: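 Human iPSC-derived cardiomyocytes dosed at 0.2, 1, 10, 100 uM final (0.5% DMSO) for 90 min at 37 C. Hoechst 33342-stained nuclei counted by 10x high-content imaging; POD is EC10, a 10% drop in total cell count versus DMSO.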

[9] = TAMU_PeakParms_SingleDonor1434_QT: Texas A&M University (TAMU) 1.5-hr Human Induced Pluripotent Stem Cell (iPSC)-derived Cardiomyocytes Calcium (Ca+2) Flux Assay for Cardiotoxicity: QT (decay-rise ratio) (AID 2284235; active = hit-call score of the fitted dose curve at least 0.9, where 1 is the maximum)
Method in brief: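 iPSC-derived cardiomyocytes (single donor 1434) dosed at 0.2, 1, 10, 100 uM final in 0.5% DMSO, 90 min at 37C. Ca2+ flux fluorescence decay/rise ratio; EC05 (5% increase versus DMSO) as POD, excluding beat-arrest and severe-notch data.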

Tumor necrosis factor (Homo sapiens), sequence (P01375 whole entry, looked up): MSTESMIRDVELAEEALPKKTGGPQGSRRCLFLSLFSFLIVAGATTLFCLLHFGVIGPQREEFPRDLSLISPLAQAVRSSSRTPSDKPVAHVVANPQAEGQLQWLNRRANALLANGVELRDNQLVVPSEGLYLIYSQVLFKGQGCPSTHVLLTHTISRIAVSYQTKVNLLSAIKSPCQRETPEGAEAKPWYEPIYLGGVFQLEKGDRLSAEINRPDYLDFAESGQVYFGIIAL

SMILES: Cn1cnc([N+](=O)[O-])c1Sc1ncnc2nc[nH]c12
- AC50 [1]: 8.01 µM (active)
- outcome [1]: inactive
- AC50 [2]: 206 nM (active) and 716 nM (active)
- AC50 [3]: 10.5 µM (active) and 5.28 µM (active)
- AC50 [4]: 8.87 µM (active) and 12.6 µM (active)
- AC50 [5]: 12.6 µM (active) and 10.3 µM (active)
- AC50 [6]: 12.6 µM (active)
- outcome [7]: inactive

SMILES: CCCCCCc1ccc(O)cc1O
- AC50 [8]: 50 µM (active)
- outcome [9]: inactive

SMILES: NC(=O)NO
- outcome [9]: inactive
